Assay results taken from PMC11006913.
Substitutions are numbered along the chain they refer to.

How the values were obtained:
Experiment in all cases: PBM; 200 nM protein, PBS
Details in all cases: dsDNA, one strand shown
[1] = target: T1, SIX6 (Homo sapiens, UniProt O95475 114-200, L167I)
T1 sequence: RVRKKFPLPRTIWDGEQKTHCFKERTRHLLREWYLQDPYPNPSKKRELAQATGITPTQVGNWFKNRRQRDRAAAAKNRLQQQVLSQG

[2] = target: T2, SIX6 (Homo sapiens, UniProt O95475 114-200, H141N)
T2 sequence: T1 sequence with H28N, I54L

[3] = target: T3, SIX6 (Homo sapiens, UniProt O95475 114-200, T165G)
T3 sequence: T1 sequence with T52G, I54L

[4] = target: T4, SIX6 (Homo sapiens, UniProt O95475 114-200, T165A)
T4 sequence: T1 sequence with T52A, I54L

[5] = target: T5, SIX6 (Homo sapiens, UniProt O95475 114-200, L167V)
T5 sequence: T1 sequence with I54V

[6] = target: T6, SIX6 (Homo sapiens, UniProt O95475 114-200, T165I)
T6 sequence: T1 sequence with T52I, I54L

[7] = target: T7, SIX6 (Homo sapiens, UniProt O95475 114-200, T165P)
T7 sequence: T1 sequence with T52P, I54L

[8] = target: T8, SIX6 (Homo sapiens, UniProt O95475 114-200, L167M)
T8 sequence: T1 sequence with I54M

[9] = target: T9, SIX6 (Homo sapiens, UniProt O95475 114-200, L143M)
T9 sequence: T1 sequence with L30M, I54L

[10] = target: T10, SIX6 (Homo sapiens, UniProt O95475 114-200, L143I)
T10 sequence: T1 sequence with L30I, I54L

[11] = target: T11, SIX6 (Homo sapiens, UniProt O95475 114-200, T139Q)
T11 sequence: T1 sequence with T26Q, I54L

[12] = target: T12, SIX6 (Homo sapiens, UniProt O95475 114-200)
T12 sequence: T1 sequence with I54L

| Sequence | binding signal [1] | binding signal [2] | binding signal [3] | binding signal [4] | binding signal [5] | binding signal [6] | binding signal [7] | binding signal [8] | binding signal [9] | binding signal [10] | binding signal [11] | binding signal [12] |
| --- | --- | --- | --- | --- | --- | --- | --- | --- | --- | --- | --- | --- |
| ATATCACC | 11.2 upbm affinity estimate (log intensity, higher = more binding, comparable within an allelic series) | 11.1 upbm affinity estimate (log intensity, higher = more binding, comparable within an allelic series) | 11.2 upbm affinity estimate (log intensity, higher = more binding, comparable within an allelic series) | 11.1 upbm affinity estimate (log intensity, higher = more binding, comparable within an allelic series) | 10.9 upbm affinity estimate (log intensity, higher = more binding, comparable within an allelic series) | 10.9 upbm affinity estimate (log intensity, higher = more binding, comparable within an allelic series) | – | – | – | – | – | – |
| CATATCAA | 11.2 upbm affinity estimate (log intensity, higher = more binding, comparable within an allelic series) | 11.1 upbm affinity estimate (log intensity, higher = more binding, comparable within an allelic series) | 11.2 upbm affinity estimate (log intensity, higher = more binding, comparable within an allelic series) | 11.2 upbm affinity estimate (log intensity, higher = more binding, comparable within an allelic series) | 10.9 upbm affinity estimate (log intensity, higher = more binding, comparable within an allelic series) | 11 upbm affinity estimate (log intensity, higher = more binding, comparable within an allelic series) | – | – | – | – | – | – |
| ATTATCCG | 10.4 upbm affinity estimate (log intensity, higher = more binding, comparable within an allelic series) | 10.3 upbm affinity estimate (log intensity, higher = more binding, comparable within an allelic series) | 10.2 upbm affinity estimate (log intensity, higher = more binding, comparable within an allelic series) | 10.2 upbm affinity estimate (log intensity, higher = more binding, comparable within an allelic series) | 10.2 upbm affinity estimate (log intensity, higher = more binding, comparable within an allelic series) | 10.2 upbm affinity estimate (log intensity, higher = more binding, comparable within an allelic series) | 9.7 upbm affinity estimate (log intensity, higher = more binding, comparable within an allelic series) | 10.2 upbm affinity estimate (log intensity, higher = more binding, comparable within an allelic series) | 10.3 upbm affinity estimate (log intensity, higher = more binding, comparable within an allelic series) | 9.95 upbm affinity estimate (log intensity, higher = more binding, comparable within an allelic series) | 10.4 upbm affinity estimate (log intensity, higher = more binding, comparable within an allelic series) | 10.3 upbm affinity estimate (log intensity, higher = more binding, comparable within an allelic series) |
| ATCCTAAT | 10.2 upbm affinity estimate (log intensity, higher = more binding, comparable within an allelic series) | 10.2 upbm affinity estimate (log intensity, higher = more binding, comparable within an allelic series) | 10.2 upbm affinity estimate (log intensity, higher = more binding, comparable within an allelic series) | 10.2 upbm affinity estimate (log intensity, higher = more binding, comparable within an allelic series) | 10.1 upbm affinity estimate (log intensity, higher = more binding, comparable within an allelic series) | 10.2 upbm affinity estimate (log intensity, higher = more binding, comparable within an allelic series) | – | 10.1 upbm affinity estimate (log intensity, higher = more binding, comparable within an allelic series) | 10.2 upbm affinity estimate (log intensity, higher = more binding, comparable within an allelic series) | – | 10.5 upbm affinity estimate (log intensity, higher = more binding, comparable within an allelic series) | 10.2 upbm affinity estimate (log intensity, higher = more binding, comparable within an allelic series) |
| GGGTGTCA | 10.4 upbm affinity estimate (log intensity, higher = more binding, comparable within an allelic series) | – | 11.1 upbm affinity estimate (log intensity, higher = more binding, comparable within an allelic series) | 11.1 upbm affinity estimate (log intensity, higher = more binding, comparable within an allelic series) | – | – | 9.2 upbm affinity estimate (log intensity, higher = more binding, comparable within an allelic series) | 9.79 upbm affinity estimate (log intensity, higher = more binding, comparable within an allelic series) | – | – | – | – |
| TGACACCA | 10.3 upbm affinity estimate (log intensity, higher = more binding, comparable within an allelic series) | – | 11.2 upbm affinity estimate (log intensity, higher = more binding, comparable within an allelic series) | 11.1 upbm affinity estimate (log intensity, higher = more binding, comparable within an allelic series) | – | – | – | 9.84 upbm affinity estimate (log intensity, higher = more binding, comparable within an allelic series) | – | – | – | – |
| CGGTGTCA | 10.3 upbm affinity estimate (log intensity, higher = more binding, comparable within an allelic series) | – | – | 11.1 upbm affinity estimate (log intensity, higher = more binding, comparable within an allelic series) | – | – | 9.3 upbm affinity estimate (log intensity, higher = more binding, comparable within an allelic series) | 9.76 upbm affinity estimate (log intensity, higher = more binding, comparable within an allelic series) | – | – | – | – |
| GATCCAAA | 10.4 upbm affinity estimate (log intensity, higher = more binding, comparable within an allelic series) | 10.2 upbm affinity estimate (log intensity, higher = more binding, comparable within an allelic series) | 10.2 upbm affinity estimate (log intensity, higher = more binding, comparable within an allelic series) | 10.2 upbm affinity estimate (log intensity, higher = more binding, comparable within an allelic series) | 10.1 upbm affinity estimate (log intensity, higher = more binding, comparable within an allelic series) | 10.2 upbm affinity estimate (log intensity, higher = more binding, comparable within an allelic series) | 9.67 upbm affinity estimate (log intensity, higher = more binding, comparable within an allelic series) | 10 upbm affinity estimate (log intensity, higher = more binding, comparable within an allelic series) | 10.4 upbm affinity estimate (log intensity, higher = more binding, comparable within an allelic series) | – | 10.5 upbm affinity estimate (log intensity, higher = more binding, comparable within an allelic series) | 10.3 upbm affinity estimate (log intensity, higher = more binding, comparable within an allelic series) |
| AAGTGATA | 11.2 upbm affinity estimate (log intensity, higher = more binding, comparable within an allelic series) | 11.1 upbm affinity estimate (log intensity, higher = more binding, comparable within an allelic series) | 11.1 upbm affinity estimate (log intensity, higher = more binding, comparable within an allelic series) | 11.1 upbm affinity estimate (log intensity, higher = more binding, comparable within an allelic series) | 10.9 upbm affinity estimate (log intensity, higher = more binding, comparable within an allelic series) | 11 upbm affinity estimate (log intensity, higher = more binding, comparable within an allelic series) | – | – | 11 upbm affinity estimate (log intensity, higher = more binding, comparable within an allelic series) | – | – | – |
